# Assays:
# Settings in all cases: concentration: 1 μM, replicates: in singlicate; n = 1
# [1] = system: T1, PCTK2
# T1 construct: gene CDK17
# [2] = system: T2, PCTK3
# T2 construct: gene CDK18
# [3] = system: PDGFRA
# [4] = system: PDGFRB
# [5] = system: PDPK1
# [6] = system: PFTAIRE2
# [7] = system: T3, PFTK1
# T3 construct: gene CDK14
# [8] = system: PHKG1
# [9] = system: PHKG2
# [10] = system: PIK3C2B
# [11] = system: PIK3C2G
# [12] = system: PIK3CA
# [13] = system: PIK3CB
# [14] = system: PIK3CD
# [15] = system: PIK3CG
# [16] = system: T4, PIK4CB
# T4 construct: gene PI4KB
# [17] = system: PIKFYVE
# [18] = system: PIM1
# [19] = system: PIM2
# [20] = system: PIM3
# 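Further: KINOMEscan kinase panel screen.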
Compound,%Inh [1] [%],%Inh [2] [%],%Inh [3] [%],%Inh [4] [%],%Inh [5] [%],%Inh [6] [%],%Inh [7] [%],%Inh [8] [%],%Inh [9] [%],%Inh [10] [%],%Inh [11] [%],%Inh [12] [%],%Inh [13] [%],%Inh [14] [%],%Inh [15] [%],%Inh [16] [%],%Inh [17] [%],%Inh [18] [%],%Inh [19] [%],%Inh [20] [%]
O=C(O)C(F)(F)F.O=c1[nH]ccc2nc(N[C@@H]3CCNC3)nc(Nc3ccc4c(c3)S(=O)(=O)CC4)c12 [GSK2181306],71,38,94.1,99.6,93.5,14,14,96.9,93.7,12,23,9,100,34,86,0,0,89,96.6,99
Nc1ncnc2scc(-c3ccc(NC(=O)Cc4cc(F)ccc4F)cc3)c12.O=C(O)C(F)(F)F [SB-731254-M],0,13,99.5,99.9,41,0,2,6,16,22,13,0,0,0,23,22,0,0,0,19
Cc1ccc(NC(=O)c2ccnc(N3CCCCC3)c2)cc1-c1ccc(C(=O)NCC2CC2)cc1 [GW775610],15,0,59,98.3,0,19,0,0,0,18,0,0,0,0,36,8,24,0,0,0
COc1ccc(C2=C(Nc3cccc(O)c3)C(=O)NC2=O)cc1 [SB-390766],0,16,0,26,0,4,13,0,21,0,0,0,0,2,0,9,0,9,0,0
CC(C)(C)c1ccc(C(=O)Nc2cn3cc(-n4ccnc4)ccc3n2)cc1,14,0,61,96.9,1,8,10,40,13,0,32,0,3,0,4,2,5,7,0,0
N#Cc1cnc2cc(-c3cnc(CNCCN4CCOCC4)s3)ccc2c1Nc1ccc(Oc2ccccc2)cc1 [GW664114],11,18,0,24,0,22,18,0,0,0,0,0,0,7,0,11,100,11,0,8
Cn1cc(-c2cnc(N)c3c(-c4ccc5c(c4)CCN5C(=O)Cc4ccccc4)csc23)cn1 [GSK2593074],0,6,98.2,100,56,0,0,6,14,13,35,8,0,0,3,100,0,0,15,1
COC(=O)Nc1nc2ccc(Oc3ccc(CC(=O)Nc4cc(C(F)(F)F)ccc4F)cc3)cc2[nH]1 [GW680903],0,30,98.5,100,0,0,14,0,0,0,0,0,0,0,0,0,5,19,0,0
CC(C)c1nc(-c2cccc(NS(=O)(=O)c3c(F)cccc3F)c2)c(-c2ccnc(Nc3ccc(N4CCOCC4)nc3)n2)s1.Cl [GSK1723980],100,100,88,100,0,69,82,0,0,7,0,0,0,0,0,0,0,0,0,0
